# A selection: hits, their analogues and other compounds. The true share with any hit is near 9.9%.
# ALDH1A1 inh = ALDH1A1 (human) enzyme inhibition. Purified ALDH1A1, NADH fluorescence, propionaldehyde substrate. Potency, µM (highest dose often 75.3 µM), for inactives: top-dose activity, negative = inhibition, actives largely listed as inhibitors. actives 7.3% (n = 220,000); active = well fitted inhibition curve with a large enough effect, not every such curve was filed as active; inconclusive = small, poorly fitted or top-dose-only effect, or another doubt; inactive = no such curve, though single readings can be large or run the other way;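 also: plate controls were no enzyme wells and a reference inhibitor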
# Target sequence (P00352 whole entry, looked up): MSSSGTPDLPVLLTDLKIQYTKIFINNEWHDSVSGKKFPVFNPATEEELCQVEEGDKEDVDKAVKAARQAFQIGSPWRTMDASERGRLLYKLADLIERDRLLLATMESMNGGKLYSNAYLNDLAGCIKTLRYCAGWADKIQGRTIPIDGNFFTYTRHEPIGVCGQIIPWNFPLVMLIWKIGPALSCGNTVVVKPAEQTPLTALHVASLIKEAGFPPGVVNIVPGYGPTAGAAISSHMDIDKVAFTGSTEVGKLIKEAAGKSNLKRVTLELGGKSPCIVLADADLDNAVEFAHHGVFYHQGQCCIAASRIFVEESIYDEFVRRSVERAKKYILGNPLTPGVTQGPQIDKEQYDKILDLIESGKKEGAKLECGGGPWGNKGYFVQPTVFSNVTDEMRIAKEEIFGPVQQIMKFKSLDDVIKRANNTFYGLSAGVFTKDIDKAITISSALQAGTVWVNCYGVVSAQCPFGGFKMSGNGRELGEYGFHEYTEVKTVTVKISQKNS
# JMJD2E inh = JMJD2E (human) inhibition; B2RXH2; JMJD2E catalytic domain, FDH-coupled NADH fluorescence (FDH is formaldehyde dehydrogenase); Potency, µM (doses to about 57.1 µM), for inactives: top-dose activity change, negative = inhibition, hits mostly inhibitors; actives 1.6% (n = 230,000); active = well fitted inhibition curve with a large enough effect, not every such curve was filed as active; inconclusive = small, poorly fitted or top-dose-only effect, or another doubt; inactive = no such curve, though single readings can be large or run the other way;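 also: 0% = wells with enzyme and -100% = buffer wells without enzyme; nearly all actives have a fitted effect of over 50% in size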
# HPGD block = inhibitors of human 15-hydroxyprostaglandin dehydrogenase (HPGD). AID 894. purified HPGD, NADH fluorescence kinetic, PGE2 substrate. P15428. actives 4.3% (n = 150,000). Potency, µM, for the others: at the highest dose activity change, negative = inhibition, most hits filed as inhibitors; active = well fitted inhibition curve with a large enough effect, not every such curve was filed as active; inconclusive = small, poorly fitted or top-dose-only effect, or another doubt; inactive = no such curve, though single readings can be large or run the other way
#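 NADH formation kinetics: reaction with 30 uM PGE2 and 1 mM NAD+ (final), 20 nM enzyme, Tris-HCl pH 8 with Tween 20, after 15 min compound preincubation at room temperature. Fluorescence change, last versus first of five reads.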
# Tau fibril ThT = tau fibrillization inhibition (ThT binding) | Potency, µM (series often up to 57.4 µM), for inactives: top-dose activity, negative = inhibition, most hits filed as inhibitors | AID 1460 | P10636 | recombinant tau K18 P301L, heparin-induced fibrillization, ThT fluorescence | actives 2.1% (n = 270,000); also: nearly all actives have a fitted effect of over 55% in size
#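 In this qHTS, human K18 P301L tau is incubated with compound and heparin for 6 hr at 37 C, and Thioflavin T fluorescence then reports fibril load.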
# Tau fibril FP = inhibitors of human tau fibril formation | P10636 | K18 P301L tau heparin fibrillization, Alexa594 FP, 6 h | Potency, µM (highest dose often 57.7 µM), for inactives: top-dose activity, negative = inhibition, actives largely listed as inhibitors | actives 0.39% (n = 280,000) | AID 1468; also: nearly all actives have a fitted effect of over 55% in size
#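 Steps: dispense K18 P301L tau (15 uM plus 0.24 uM Alexa 594 tracer, final) in pH 7 sodium acetate; add compound; add heparin (20 uM final); incubate 6 hr, 37 C; add ThT (30 uM final); after 1 hr ambient, read FP.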
# Tau fluor cs = counter-screen for tau fibril formation inhibitors. actives 0.93% (n = 280,000). tau K18 P301L Alexa594 fluorescence, heparin fibrillization. Potency, µM (highest dose often 57.7 µM), inactives show top-dose activity change, negative = decrease; also: nearly all actives have a fitted effect of over 55% in size
#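 Human tau K18 P301L (15 uM unlabeled, 0.24 uM Alexa 594-labeled) in 100 mM sodium acetate pH 7 with 20 uM heparin, 6 hr at 37 C. ThT 30 uM added, 1 hr ambient; Alexa 594 FP and total fluorescence read at 555/632 nm.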
# Numbers without * were called inactive; ? = inconclusive; / = not tested or not shown; [ ] = remark or other dose. Unless noted, calls follow the shape of the dose curve; as a rule, active = well fitted curve in the direction sought with a large enough effect; inconclusive = small, poorly fitted or top-dose-only effect, or another doubt; inactive = no such curve, though single readings can be large; an effect the other way counts as inactive or inconclusive. Unless noted, % is scaled to controls: 0 for no effect and ±100 for the full control effect; potency is read from the fitted curve at half-maximal effect.
SMILES,ALDH1A1 inh,JMJD2E inh,HPGD block,Tau fibril ThT,Tau fibril FP,Tau fluor cs
O=C(CSc1nc2ncccc2[nH]1)c1cccc([N+](=O)[O-])c1,8.9µM*,-8%,?,4%,-1%,4%
Cc1ccc(-n2cc3c(=O)n(C)c(=O)n(C)c3c2)cc1C,14µM*,-12%,-19%,-14%,5%,2%
Cc1ccc(NC(=O)CCl)cc1S(=O)(=O)N1CCCCCC1,1.5µM*,-6%,/,-10%,0%,-11%
N#CC(C#N)=C(N)/C(C#N)=C/c1ccc(O)cc1,2.2µM*,-12%,?,5%,12%,9%
COc1cccc(C(=O)NC(=S)Nc2ccc(N(C)C)cc2)c1,10µM*,-4%,-17%,7.9µM*,5%,?
Cc1cc2nc(-c3ccccc3)cc(=O)n2[nH]1,/,?,/,-6%,5%,-6%
Cc1ccc(CNC(=O)C(C)OC(=O)c2ccco2)cc1 (stereo not given),3%,1%,-13%,7%,-3%,7%
O=C1c2ccccc2C(=O)N1OCc1ccc(Cl)cc1,4%,9%,-9%,0%,?,-7%
Oc1ccc2ccccc2c1CN1CCCC1,?,32µM*,/,?,8%,?
CCCS(=O)(=O)N1CC(=O)N(c2ccc(Cl)cc2C)C(C)(C(=O)NC2CCCC2)C1 (stereo not given),/,/,/,9%,1%,6%
CCC(=O)N(CCC(Cc1ccccc1)c1ccco1)Cc1ccco1 (stereo not given),14µM*,-4%,/,4%,13%,-1%
CCC(C)NC(=O)c1ccc(CS(=O)(=O)Cc2ccc(Cl)cc2)o1 (stereo not given),?,3%,-2%,-14%,3%,-7%
COc1cccc(OCCn2cc(/C=N/NC(=O)c3ccncc3)c3ccccc32)c1,4%,-11%,-12%,?,10%,14µM*[quencher]
Cc1ccc(S(=O)(=O)CCc2nnc(NC(=O)CCl)s2)cc1C,1µM*,6%,/,-2%,4%,0%
C=CCn1c(SCC(=O)N2CCc3ccccc3C2)nc2ccccc2c1=O,13µM*,-2%,-27%,-14%,6%,-3%
N[C@H](C(=O)O)c1cccc(O)c1,14%,22µM*,-10%,?,?,-1%
CCCOc1ccc(NCC(=O)Nc2ccc(C)cc2C)cc1,2.2µM*,-2%,-2%,?,7%,-17%
CCOC(=O)c1ccc(NC(=O)CSc2nc3sc(C(=O)O)c(C)c3c(=O)[nH]2)cc1,14µM*,-8%,/,?,-8%,-1%
Cc1cc(SCC(=O)NCc2ccccc2Cl)nc(=O)[nH]1,/,/,/,2%,-4%,3%
O=C(Cc1cccs1)NCc1ccc2c(c1)OCO2,9%,5%,16µM*,-5%,3%,0%
Cc1cccc(-n2c(O)c(C=Nc3ccccc3-c3n[nH]c(=S)[nH]c3=O)c3ccccc3c2=O)n1,?,-6%,/,?,-4%,-15%
CCOC(=O)N1CCC(N2CCN(S(=O)(=O)c3ccc(NC(C)=O)cc3)CC2)CC1,?,?,2%,-3%,-3%,-5%
CCN(CC)C(=O)/C(=C\c1cccc([N+](=O)[O-])c1)NC(=O)c1ccco1,?,4%,-12%,13%,-4%,13%
C/C(=N\Nc1nnc(-c2ccccc2)c(-c2ccccc2)n1)c1cccc([N+](=O)[O-])c1,?,-18%,6.3µM*,?,-16%,-29%
CCc1cccc(CC)c1NC(=O)COC(=O)c1cccc(-c2ccc(OC(C)=O)cc2)c1,11%,-4%,-4%,5%,-5%,5%
CCOc1cc2[nH]c(=O)n(CCC(=O)N3CCN(c4cccc(Cl)c4)CC3)c(=O)c2cc1OCC,/,/,/,-12%,0%,-24%
